Screening results (PubChem BioAssay)
The list is not random: actives were taken first. Their share in the collection is about 6.4%.
RORgamma inh: inhibitors of mouse ROR gamma transcriptional activity; 310,000 tested, 5.4% active; AID 2551; Drosophila S2 Gal4-RORgamma UAS-luciferase reporter, 20 h; Potency, µM (doses to about 53.6 µM), for inactives: at the highest dose activity change, negative = inhibition, usual class: inhibitors; note: nearly all actives have a fitted effect of over 60% in size
Target sequence (P51450 whole entry, looked up, the tested form may be a part): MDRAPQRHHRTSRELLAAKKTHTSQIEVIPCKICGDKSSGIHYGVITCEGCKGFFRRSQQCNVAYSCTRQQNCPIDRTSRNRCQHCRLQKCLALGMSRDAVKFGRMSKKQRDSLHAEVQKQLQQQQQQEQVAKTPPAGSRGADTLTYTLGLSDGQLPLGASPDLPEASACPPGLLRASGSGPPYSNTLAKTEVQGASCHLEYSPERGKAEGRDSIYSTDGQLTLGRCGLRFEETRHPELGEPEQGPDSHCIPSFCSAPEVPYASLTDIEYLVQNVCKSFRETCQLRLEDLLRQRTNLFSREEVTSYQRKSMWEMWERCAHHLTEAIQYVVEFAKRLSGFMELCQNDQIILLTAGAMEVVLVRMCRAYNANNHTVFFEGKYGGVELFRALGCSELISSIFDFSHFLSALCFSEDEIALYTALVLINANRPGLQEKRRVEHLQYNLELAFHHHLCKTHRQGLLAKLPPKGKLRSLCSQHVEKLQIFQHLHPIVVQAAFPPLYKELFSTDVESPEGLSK
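ROR gamma transcriptional activity was tracked as Gal4-UAS luciferase output in stably transfected Drosophila Schneider cells, with compound added 1 hr before 700 uM copper sulfate induction and a 20 hr ambient-temperature incubation.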
Luc counter: Kinase-Glo luciferase inhibition (counter-screen) | Q27757 | Kinase-Glo luciferase, ATP luminescence, 8 min | Potency, µM (titrated, usually from 38.3 µM), inactives show at the top dose activity change, negative = inhibition, most hits filed as inhibitors | 200,000 tested, 0.28% active; note: nearly all actives have a fitted effect of over 60% in size
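Light output from Kinase-Glo luciferase with luciferin and 10 uM ATP in 50 mM imidazole pH 7.2, KCl, MgCl2, Tween 20, BSA; compound pin-delivered, 8-min ambient incubation, then luminescence read.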
VP16 counter: counter-screen for ROR gamma inhibitors: Gal4-VP16 reporter; 310,000 tested, 3.5% active; AID 2546; Drosophila S2 Gal4-VP16 UAS-luciferase, luminescence, 20 h; Potency, µM (doses to about 53.6 µM), inactives show at the highest dose activity, negative = inhibition, hits mostly inhibitors;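 note: Gal4-VP16 expression switched on by copper sulfate through the metallothionein promoter; nearly all actives have a fitted effect of over 50% in size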
* = called active by the depositor; [ ] = remark or other dose. Calls come from the whole dose curve; as a rule, active = well fitted curve in the direction sought with a large enough effect; inconclusive = small, poorly fitted or top-dose-only effect, or another doubt; inactive = no such curve, though single readings can be large; an effect the other way counts as inactive or inconclusive. % is set by controls: 0 for no effect and ±100 for the full control effect; potency is the fitted concentration of half-maximal effect.

COc1cc(/C=N/NC(=O)C(=O)NCC2CCCO2)ccc1O (stereo not drawn) was read as RORgamma inh -3%, Luc counter 0% and VP16 counter 1%.
`COc1ccc(N(C(=O)Cn2nnc(-c3ccc(C)o3)n2)C(C(=O)NC2CCCC2)c2ccncc2)cc1` (stereo not drawn) gave RORgamma inh -31% and VP16 counter -8%.
`CCc1cccc(Nc2c3c(nc4ncnn24)CCC3)c1` gave RORgamma inh 10µM*, Luc counter 0% and VP16 counter 16µM*.
For Cc1cccc(C)c1NC(=O)CN(C)C(=O)Cc1cccc(C(F)(F)F)c1 the results were RORgamma inh -20% and VP16 counter 5%.
CCC(C(=O)N1CCC(N2CCCCC2)CC1)n1nc(C)c2sc3ccccc3c2c1=O (stereo not drawn) was read as RORgamma inh 1% and VP16 counter -3%.
Screening CCC1CCCCN1S(=O)(=O)c1ccc(S(=O)(=O)N(Cc2ccccn2)CC2CCCO2)cc1 (stereo not drawn) returned RORgamma inh 3%[10 µM], Luc counter 1% and VP16 counter -6%.
For O=C(NCCNC(=O)c1ccco1)c1ccco1 the results were RORgamma inh 16µM* and VP16 counter 7%.
For COc1ccc(N2CCN(C(=O)CCNC(=O)Cn3ccc4ccccc4c3=O)CC2)cc1 the results were RORgamma inh -1%, Luc counter 0% and VP16 counter -7%.
Clc1ccccc1C1CC(c2ccccc2)Nc2ncnn21 (stereo not drawn) was read as RORgamma inh inconclusive, Luc counter 2% and VP16 counter -17%.
Cc1ccc(Nc2c3c(nc4ncnn24)CC(C)CC3)cc1 (stereo not drawn) was read as RORgamma inh 18µM*, Luc counter 6% and VP16 counter inconclusive.
Screening OCCN1CCN(CCCN2c3ccccc3C=Cc3ccccc32)CC1 returned RORgamma inh inconclusive, Luc counter -5% and VP16 counter -13%.
`COc1ccc(CNC(=O)c2ccc(C)cc2)cc1` gave RORgamma inh 25% and VP16 counter -4%.
`O=C(Nc1nnc(-c2ccccn2)o1)c1cccc(Cl)c1` gave RORgamma inh 0.71µM*, Luc counter -7% and VP16 counter 1µM*.
For COc1ccccc1CNC(=O)CCS(=O)(=O)c1ccc2c(c1)CC(C)N2C(=O)C1CC1 (stereo not drawn) the results were RORgamma inh 4% and VP16 counter 12%.
Screening Nc1nc2nc(-c3ccccc3)cc(C(F)(F)F)c2s1 returned RORgamma inh -34% and VP16 counter 1%.
Screening CC(C)Cn1c(-c2ccc(Br)cc2)c[nH]c1=S returned RORgamma inh 0.63µM*, Luc counter -3% and VP16 counter 1.6µM*.
Screening Fc1ccc(NC(=S)NCCc2ccc(Cl)cc2)cc1 returned RORgamma inh 1.1µM*, Luc counter 2% and VP16 counter 3.2µM*.
For COc1ccc(-c2ccc(OC)c(C3C4C=CCCC4(C)C(=O)N3Cc3ccccc3)c2)cc1 (stereo not drawn) the results were RORgamma inh -13% and VP16 counter 6%.
`CCC1=NN(C(=O)CCc2ccccc2O)C(O)(C(F)(F)F)C1` (stereo not drawn) gave RORgamma inh 10µM*, Luc counter -1% and VP16 counter inconclusive.
C=CCSc1cc(C)nc2c(-c3ccccc3)c(C)nn12 was read as RORgamma inh inconclusive and VP16 counter -11%.
For CC(=O)Nc1ccc2c(c1)nc(CCN1CCN(c3ccccn3)CC1)n2C the results were RORgamma inh 3% and VP16 counter -7%.
For NC(=O)c1nsc(C(=O)N(Cc2ccccc2Cl)C(C(=O)NCC2CCCO2)c2ccc(O)cc2)c1N (stereo not drawn) the results were RORgamma inh 26% and VP16 counter 2%.
Cc1[nH]n(-c2ccccc2)c(=O)c1/C=N/O was read as RORgamma inh 2.5µM*, Luc counter -3% and VP16 counter 3.5µM*.
Cc1cccc(C(=O)OCC(=O)NCCCc2ccccc2)c1O was read as RORgamma inh -20% and VP16 counter 2%.
Screening Cc1ccccc1OCC(=O)N/N=C/c1cc2ccccc2nc1Cl returned RORgamma inh 38%, Luc counter -3% and VP16 counter -8%.
Screening CC(C)C1=CC2=CC[C@@H]3[C@](C)(CCC[C@@]3(C)C(=O)O)[C@H]2CC1 returned RORgamma inh -7%[10 µM] and VP16 counter -5%.
`Cc1nn(-c2nnc(C)c(=O)[nH]2)c(C)c1SCC(=O)Nc1ccc(F)cc1` gave RORgamma inh inconclusive, Luc counter -2% and VP16 counter 10%.
Screening CCCOc1ccc(C2=CSC3=NCCN23)cc1 returned RORgamma inh -37% and VP16 counter -9%.
For COc1ccc2c(c1)c(=O)oc1cc(OCC(=O)N3CCCC(C)C3)ccc12 (stereo not drawn) the results were RORgamma inh -29%, Luc counter -2% and VP16 counter 10µM*.
For COc1ccccc1NC(=S)N(CCN1CCOCC1)Cc1ccccc1F the results were RORgamma inh -21%, Luc counter 0% and VP16 counter -22%.
Screening OC(CNCCc1ccc(C(F)(F)F)cc1)COc1cccc2ccccc12 (stereo not drawn) returned RORgamma inh inconclusive, Luc counter 0% and VP16 counter 13µM*.
For COc1ccc(C(=O)COC(=O)CN2C(=O)C3C4CCC(C4)C3C2=O)cc1 (stereo not drawn) the results were RORgamma inh -4% and VP16 counter -20%.
Cc1cc(-c2nnnn2-c2cc(Cl)cc(Cl)c2)no1 was read as RORgamma inh -6% and VP16 counter -4%.
CC(=O)c1cc2ccc(O)cc2oc1=O was read as RORgamma inh 3% and VP16 counter -6%.
CC(NC1CCN(Cc2ccccc2)CC1)c1ccc(F)cc1 (stereo not drawn) was read as RORgamma inh -38% and VP16 counter 1%.
Screening O=C(N/N=C\c1cccs1)c1sccc1-n1cccc1 returned RORgamma inh 1.3µM*, Luc counter -2% and VP16 counter inconclusive.
`CCNc1ncc2nc(-c3cn(C)c4ccccc34)c(=O)n(Cc3cccc(OC)c3)c2n1` gave RORgamma inh -22% and VP16 counter 5%.
Screening O=C(N1CCC(n2nc(-c3ccccc3)oc2=O)CC1)C1(c2ccc(Cl)cc2)CC1 returned RORgamma inh -19% and VP16 counter 0%.
COc1cc(NS(=O)(=O)c2ccc([N+](=O)[O-])cc2)c2ncccc2c1 was read as RORgamma inh 0.89µM* and VP16 counter 0.89µM*.
`CCOC(=O)C1CCN(C(=O)COc2ccc3c(c2)OCO3)CC1` gave RORgamma inh -43% and VP16 counter -15%.
`CCOC(=O)C1CCN(C(=O)Nc2ccc(OC(F)(F)F)cc2)CC1` gave RORgamma inh 36% and VP16 counter 9%.
`O=C1C(Nc2ccccc2)=CC(=O)c2ncccc21` gave RORgamma inh 3.2µM* and VP16 counter 4.5µM*.
Screening COc1ccccc1-c1cn(-c2ccccc2)c(=S)[nH]1 returned RORgamma inh 2.8µM* and VP16 counter 5.6µM*.
